The values below come from ChEMBL document CHEMBL3988442, “University of Dundee, Small-Polar-MMV Screening Library” (2021).

For some of these results: Measured potencies and affinities stand elsewhere.

Holding throughout (design): scale not given: direction of the effect not stated beside the values
The target of test [1] is Protein translocase subunit SecA (Escherichia coli (strain K12)) (UniProt P10408). Nature of the test: Assay to Identify E. coli SecA ATPase Inhibitors. In kind it is functional. To be noted: 30 µM.
In test [2] the target is T1, Ubiquitin-activating enzyme e1, putative (Leishmania donovani (strain BPK282A1)) (UniProt E9BSI1).
T1 sequence (whole entry): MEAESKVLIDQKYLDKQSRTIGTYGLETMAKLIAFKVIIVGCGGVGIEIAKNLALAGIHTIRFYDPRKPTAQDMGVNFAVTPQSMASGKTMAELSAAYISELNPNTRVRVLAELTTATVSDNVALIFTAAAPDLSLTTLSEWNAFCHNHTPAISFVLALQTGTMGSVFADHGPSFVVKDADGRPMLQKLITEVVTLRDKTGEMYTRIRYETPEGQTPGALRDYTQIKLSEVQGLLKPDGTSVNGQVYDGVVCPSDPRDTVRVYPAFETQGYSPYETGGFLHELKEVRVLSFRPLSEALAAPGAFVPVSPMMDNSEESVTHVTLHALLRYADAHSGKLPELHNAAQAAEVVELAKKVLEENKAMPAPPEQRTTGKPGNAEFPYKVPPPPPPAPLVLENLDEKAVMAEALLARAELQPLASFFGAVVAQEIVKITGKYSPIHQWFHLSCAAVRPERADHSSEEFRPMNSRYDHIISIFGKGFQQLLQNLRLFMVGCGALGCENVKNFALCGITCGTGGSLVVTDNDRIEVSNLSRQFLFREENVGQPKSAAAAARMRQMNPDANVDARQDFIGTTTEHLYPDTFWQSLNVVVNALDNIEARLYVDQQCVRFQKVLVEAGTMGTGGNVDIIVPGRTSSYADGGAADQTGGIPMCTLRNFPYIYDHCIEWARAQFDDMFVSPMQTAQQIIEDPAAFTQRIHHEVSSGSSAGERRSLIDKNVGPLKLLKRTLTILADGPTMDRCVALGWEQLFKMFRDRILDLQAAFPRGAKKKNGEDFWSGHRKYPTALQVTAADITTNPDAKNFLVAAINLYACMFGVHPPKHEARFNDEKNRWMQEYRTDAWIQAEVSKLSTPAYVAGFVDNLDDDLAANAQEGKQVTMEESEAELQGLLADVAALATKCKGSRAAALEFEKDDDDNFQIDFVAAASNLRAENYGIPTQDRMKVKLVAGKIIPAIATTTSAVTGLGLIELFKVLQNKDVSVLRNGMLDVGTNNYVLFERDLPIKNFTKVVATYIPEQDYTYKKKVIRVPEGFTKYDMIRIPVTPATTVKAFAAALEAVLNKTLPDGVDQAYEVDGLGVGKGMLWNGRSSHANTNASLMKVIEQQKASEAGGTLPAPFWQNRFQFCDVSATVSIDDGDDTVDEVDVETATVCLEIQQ
Nature of the test: Leishmania donovani Ubiquitin Activating Enzyme (LdE1). Format: functional. Particulars: 30 µM.

Test [3] addresses AMP-activated protein kinase, AMPK (Homo sapiens) (UniProt P54646+O43741+P54619+Q9UGJ0+Q9Y478+Q13131+Q9UGI9). Nature of the test: AMP-dependent Kinase enzyme assay. An in vitro enzyme assay that detects ADP turnover that is directly proportional to AMPK activity. This uses naive AMPK that is activated during the assay with MK-8722. In kind it is functional. To be noted: 30 µM.

Test [4] concerns the target Sialic acid-binding Ig-like lectin 9 (Homo sapiens) (UniProt Q9Y336). Briefly: Hs-Siglec9 ALPHAscreen SOP 20170721. Particulars: 10 µM.
In a further test the test system is Trypanosoma cruzi. Briefly: Trypanosoma cruzi phosphomannomutase and mannose-1-phosphate guanylyltransferase assay. Particulars: 10 µM. Format: functional.
Test [5] has as its target T2, Arginase-2, mitochondrial (Homo sapiens) (UniProt P78540).
T2 sequence (whole entry): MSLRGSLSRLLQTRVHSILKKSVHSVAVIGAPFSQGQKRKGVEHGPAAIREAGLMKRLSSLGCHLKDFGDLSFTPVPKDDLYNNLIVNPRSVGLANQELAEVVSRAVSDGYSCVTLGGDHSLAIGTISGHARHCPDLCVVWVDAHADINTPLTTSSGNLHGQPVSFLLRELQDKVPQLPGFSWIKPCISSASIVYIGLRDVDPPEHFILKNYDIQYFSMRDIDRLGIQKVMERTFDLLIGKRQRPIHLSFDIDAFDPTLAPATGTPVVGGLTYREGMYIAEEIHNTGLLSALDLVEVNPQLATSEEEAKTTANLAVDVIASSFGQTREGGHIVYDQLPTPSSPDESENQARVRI
Nature of the test: in vitro enzyme assay to detect the production of urea directly proportional to the activity of Arginase II. Further: in the data most compounds retested in dose-response had high values. In kind it is functional. To be noted: 33.3 µM.

The target in test [6] is T3, Proteasome subunit beta (Trypanosoma cruzi) (UniProt O96673).
T3 sequence (whole entry): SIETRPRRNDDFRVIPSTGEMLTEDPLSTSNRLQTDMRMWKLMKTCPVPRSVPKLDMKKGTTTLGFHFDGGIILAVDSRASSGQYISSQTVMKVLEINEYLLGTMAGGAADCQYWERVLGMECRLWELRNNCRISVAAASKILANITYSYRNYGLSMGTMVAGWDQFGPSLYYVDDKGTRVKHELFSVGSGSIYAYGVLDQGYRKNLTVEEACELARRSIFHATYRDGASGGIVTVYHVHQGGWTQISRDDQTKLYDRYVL
Nature of the test: Trypanosoma cruzi proteasome chymotrypsin-like activity (TcProtChymo) assay. Further: in the data most compounds retested in dose-response had high values. Format: functional. To be noted: 9.37 µM.

For the next test, the species on record is Homo sapiens. Nature of the test: To identify inhibition of the IFN signalling (Jak-Stat) pathway via expression of an eGFP reporter gene under the control of an IFN-stimulated response element (ISRE) containing MxA promoter. Particulars: 30 µM. Format: functional.
In test [7] the target is T4, Tyrosyl-tRNA synthetase, putative (Trypanosoma cruzi (strain CL Brener)) (UniProt Q4DSP6).
T4 sequence (whole entry): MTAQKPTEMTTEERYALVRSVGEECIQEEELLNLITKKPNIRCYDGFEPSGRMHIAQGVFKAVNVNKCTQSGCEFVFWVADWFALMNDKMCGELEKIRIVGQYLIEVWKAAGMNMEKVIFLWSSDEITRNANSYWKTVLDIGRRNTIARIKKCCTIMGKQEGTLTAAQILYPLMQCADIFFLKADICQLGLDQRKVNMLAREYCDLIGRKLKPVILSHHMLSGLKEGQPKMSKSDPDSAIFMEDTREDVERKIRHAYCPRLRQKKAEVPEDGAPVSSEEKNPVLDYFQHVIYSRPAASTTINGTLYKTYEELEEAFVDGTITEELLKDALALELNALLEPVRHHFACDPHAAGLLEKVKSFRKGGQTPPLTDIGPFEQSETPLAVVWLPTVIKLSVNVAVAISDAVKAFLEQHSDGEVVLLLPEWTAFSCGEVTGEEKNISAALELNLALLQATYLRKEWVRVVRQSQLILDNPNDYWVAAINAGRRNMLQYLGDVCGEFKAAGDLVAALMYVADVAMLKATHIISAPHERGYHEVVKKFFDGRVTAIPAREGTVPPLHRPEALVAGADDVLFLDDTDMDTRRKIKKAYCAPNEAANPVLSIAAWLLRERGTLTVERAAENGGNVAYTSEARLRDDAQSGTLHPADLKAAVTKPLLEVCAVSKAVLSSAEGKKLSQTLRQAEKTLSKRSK
Briefly: Trypanosoma cruzi tyrosyl tRNA synthetase (TcYRS) _High Tyrosine SOP. Further: in the data most compounds retested in dose-response had high values. Format: functional. Particulars: 30 µM.

The target in test [8] is T4, Tyrosyl-tRNA synthetase, putative (Trypanosoma cruzi (strain CL Brener)). Nature of the test: Trypanosoma cruzi tyrosyl tRNA synthetase (TcYRS) SOP. In kind it is functional. To be noted: 30 µM.
The target of test [9] is Chromo domain-containing protein 1 (Saccharomyces cerevisiae (strain ATCC 204508 / S288c) (Baker's yeast)) (UniProt P32657). Briefly: ScCHD-1 Enzyme Inhibition Assay. Further: in the data most compounds retested in dose-response had high values. Format: functional. Particulars: 30 µM.
Chain of Chromo domain-containing protein 1 (Saccharomyces cerevisiae (strain ATCC 204508 / S288c) (Baker's yeast)) (P32657 whole entry, the tested form may be a part): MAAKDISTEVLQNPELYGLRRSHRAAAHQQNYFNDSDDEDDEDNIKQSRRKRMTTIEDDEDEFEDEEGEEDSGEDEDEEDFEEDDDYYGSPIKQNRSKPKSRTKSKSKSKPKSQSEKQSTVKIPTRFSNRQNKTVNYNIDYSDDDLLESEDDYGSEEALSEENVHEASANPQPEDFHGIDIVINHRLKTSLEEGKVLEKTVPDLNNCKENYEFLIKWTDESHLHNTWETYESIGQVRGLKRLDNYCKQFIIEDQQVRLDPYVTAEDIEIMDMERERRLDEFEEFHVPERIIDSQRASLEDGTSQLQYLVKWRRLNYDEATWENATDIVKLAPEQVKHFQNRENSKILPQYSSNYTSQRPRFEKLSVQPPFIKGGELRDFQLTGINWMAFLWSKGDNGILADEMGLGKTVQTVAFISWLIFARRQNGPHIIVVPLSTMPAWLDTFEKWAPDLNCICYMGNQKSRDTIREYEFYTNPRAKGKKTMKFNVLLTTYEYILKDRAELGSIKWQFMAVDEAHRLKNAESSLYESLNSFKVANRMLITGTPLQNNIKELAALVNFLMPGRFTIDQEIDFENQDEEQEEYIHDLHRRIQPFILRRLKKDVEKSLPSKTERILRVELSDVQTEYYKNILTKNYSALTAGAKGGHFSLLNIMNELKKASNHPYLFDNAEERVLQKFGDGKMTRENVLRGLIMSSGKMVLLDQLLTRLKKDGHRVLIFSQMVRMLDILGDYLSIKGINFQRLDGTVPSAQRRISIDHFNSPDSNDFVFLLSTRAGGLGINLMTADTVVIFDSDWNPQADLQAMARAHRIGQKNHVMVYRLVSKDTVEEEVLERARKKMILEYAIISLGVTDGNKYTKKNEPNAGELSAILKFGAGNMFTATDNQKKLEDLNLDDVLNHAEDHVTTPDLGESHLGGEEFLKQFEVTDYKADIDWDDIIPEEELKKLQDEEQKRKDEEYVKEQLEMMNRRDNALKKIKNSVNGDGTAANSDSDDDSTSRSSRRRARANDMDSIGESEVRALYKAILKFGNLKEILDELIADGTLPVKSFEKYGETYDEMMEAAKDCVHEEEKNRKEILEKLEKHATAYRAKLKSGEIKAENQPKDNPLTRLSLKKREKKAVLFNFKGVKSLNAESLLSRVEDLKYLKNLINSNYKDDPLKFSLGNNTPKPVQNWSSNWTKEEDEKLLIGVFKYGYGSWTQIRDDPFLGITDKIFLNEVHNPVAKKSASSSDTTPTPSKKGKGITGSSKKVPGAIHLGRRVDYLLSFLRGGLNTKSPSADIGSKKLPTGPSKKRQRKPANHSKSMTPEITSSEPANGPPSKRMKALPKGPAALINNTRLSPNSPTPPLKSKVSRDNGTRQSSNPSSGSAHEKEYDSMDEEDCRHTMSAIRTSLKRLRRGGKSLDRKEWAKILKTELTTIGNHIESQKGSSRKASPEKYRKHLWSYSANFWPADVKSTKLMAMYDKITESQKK

Chain of Sialic acid-binding Ig-like lectin 9 (Homo sapiens) (Q9Y336 whole entry): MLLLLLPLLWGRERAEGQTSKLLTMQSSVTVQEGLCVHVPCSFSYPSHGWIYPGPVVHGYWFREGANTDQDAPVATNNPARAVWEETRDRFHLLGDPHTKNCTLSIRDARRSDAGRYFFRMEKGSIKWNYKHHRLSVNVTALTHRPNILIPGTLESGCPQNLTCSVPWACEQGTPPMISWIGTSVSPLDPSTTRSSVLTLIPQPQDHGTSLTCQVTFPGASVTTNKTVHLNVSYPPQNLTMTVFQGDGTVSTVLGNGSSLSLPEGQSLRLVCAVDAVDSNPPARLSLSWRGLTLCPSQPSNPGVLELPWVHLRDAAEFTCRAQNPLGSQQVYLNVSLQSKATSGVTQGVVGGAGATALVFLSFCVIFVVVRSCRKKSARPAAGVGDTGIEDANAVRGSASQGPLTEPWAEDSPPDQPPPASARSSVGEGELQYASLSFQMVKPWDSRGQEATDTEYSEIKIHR
Chain of Protein translocase subunit SecA (Escherichia coli (strain K12)) (P10408 whole entry): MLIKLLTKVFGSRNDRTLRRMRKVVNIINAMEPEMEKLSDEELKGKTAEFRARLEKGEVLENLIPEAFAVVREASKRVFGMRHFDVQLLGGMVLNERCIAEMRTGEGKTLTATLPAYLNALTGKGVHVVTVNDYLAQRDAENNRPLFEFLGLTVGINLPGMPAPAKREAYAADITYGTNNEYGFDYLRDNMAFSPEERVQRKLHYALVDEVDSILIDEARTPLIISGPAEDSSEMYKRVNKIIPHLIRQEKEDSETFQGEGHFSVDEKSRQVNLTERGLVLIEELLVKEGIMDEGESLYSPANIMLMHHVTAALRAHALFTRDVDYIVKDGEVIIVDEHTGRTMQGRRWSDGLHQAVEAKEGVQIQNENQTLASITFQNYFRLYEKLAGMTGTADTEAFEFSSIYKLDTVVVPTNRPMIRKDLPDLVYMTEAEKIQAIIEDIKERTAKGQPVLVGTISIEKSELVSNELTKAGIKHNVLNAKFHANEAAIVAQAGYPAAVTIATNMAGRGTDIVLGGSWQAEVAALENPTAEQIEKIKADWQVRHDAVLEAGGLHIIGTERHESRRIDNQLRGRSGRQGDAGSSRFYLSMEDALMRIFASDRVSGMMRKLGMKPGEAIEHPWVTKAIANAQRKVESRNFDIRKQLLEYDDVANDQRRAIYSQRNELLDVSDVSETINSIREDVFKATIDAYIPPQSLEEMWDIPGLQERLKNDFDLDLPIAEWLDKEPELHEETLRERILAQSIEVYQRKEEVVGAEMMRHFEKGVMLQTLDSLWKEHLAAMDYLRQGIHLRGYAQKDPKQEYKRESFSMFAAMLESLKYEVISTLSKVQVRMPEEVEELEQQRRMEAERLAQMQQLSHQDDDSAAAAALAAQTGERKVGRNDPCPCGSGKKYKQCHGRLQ

In the case of `CC(C)NC(=O)[C@@H]1C[C@H](N)CN1C(=O)c1cc2ccccc2[nH]c1=O`, the Percent Effect in test [1] is -3.02%; in test [2] it was 20.8%; in test [3], -9.81%; in test [4], 9.13%; in the test with Trypanosoma cruzi, 4.76%; in [5], 4.86%. Also, the Percent Effect was 12.3% in test [6]; -0.74% in the test filed under Homo sapiens; 8.42% in [7]; 15.4% in test [8]; -6.54% in test [9].

For the compound `CC(C)CCNC(=O)c1sccc1N(C)S(=O)(=O)c1ccccc1`, the Percent Effect is -0.473% in test [1]; 23.7% in test [2]; -3.53% in [3]; -18.2% in [4]; -0.0974% with Trypanosoma cruzi; -3.55% in [5]. The Percent Effect was 10.3% in [6]; 23.3% in the test listed under Homo sapiens; -3.19% in [7]; 5.2% in [8]; -3.5% in test [9].

As for `Cc1nn(C)cc1CNC(=O)c1cn(CCC2CCCCN2)nn1` (stereo unspecified), the Percent Effect was -3.59% in [1]; 2.67% in [2]; -4.65% in [3]; 9.99% in [4]; 9.64% with Trypanosoma cruzi; -1.04% in [5]. For the same compound, the Percent Effect in test [6] is 20.9%; in the test listed under Homo sapiens, -18.7%; in [7], 6.01%; in test [8] it was 16.1%; in test [9] it was -3.7%.

For `N#Cc1ccc(CNCC2CCN(CCO)CC2)cc1`, the Percent Effect in [1] was -1.19%; in test [2], 5.48%; in [3], -0.789%; in test [4], -1.57%; in the test on Trypanosoma cruzi it was -7.05%; in test [5] it was 5%. In addition, the Percent Effect in test [6] is 9.58%; in the test listed under Homo sapiens, 11.5%; in test [7] it was 0%; in test [8], 10%; in [9], -2.99%.

With `CC(C)c1ncc2c(n1)CN(Cc1nc(-c3cccs3)no1)CC2`, the Percent Effect in [1] is -1.45%; in test [2], -10.8%; in test [3], -21.1%; in test [4], -6.68%; with Trypanosoma cruzi, -3.99%; in [5], 2.4%. Further, the Percent Effect in test [6] worked out at 2.33%; in the test listed under Homo sapiens it was 19.6%; in [7] it was 13.9%; in [8] it was 13.4%; in [9], 8.9%.

Consider `Cc1oc(C)c(C(=O)N2CCCN(Cc3cscn3)CC2)c1C`, for which the Percent Effect was -6.32% in test [1]; 7.79% in [2]; 7.44% in test [3]; -1.26% in [4]; -1.47% with Trypanosoma cruzi; -2.32% in [5]. Moreover, the Percent Effect in test [6] is -1.37%; in the test listed under Homo sapiens it was 14.5%; in test [7] it was 6.67%; in test [8], 9.41%; in test [9], -15.7%.

As to `CN1CC(=O)N(c2cnn(C)c2)CC12CCN(Cc1ccccc1)C2` (stereo unspecified), the Percent Effect in test [1] was -4.4%; in test [2], 5.48%; in test [3] it was -2.44%; in [4], 7.88%; with Trypanosoma cruzi it was 10.3%; in test [5], -4.39%. In addition, the Percent Effect in [6] was 4.02%; in the test filed under Homo sapiens it was -7.57%; in [7], 5.21%; in test [8], 8.64%; in [9] it was -4.55%.

In the case of `CNS(=O)(=O)c1ccc(C(=O)NC2CCOc3ccccc32)o1` (stereo unspecified), the Percent Effect in test [1] is -5.29%; in [2], 18.4%; in test [3], 0.291%; in test [4], 1.37%; in the test with Trypanosoma cruzi, 0.682%; in test [5], -3.55%. In addition, the Percent Effect was 11.8% in [6]; 17.5% in the test filed under Homo sapiens; 2.13% in test [7]; 18.2% in test [8]; -7.69% in [9].

With `CC(O)CN1CCN(Cc2cccc(C(=O)N(C)C)c2)CC1` (stereo unspecified), the Percent Effect is -4.84% in test [1]; -141% in [2]; -53.4% in test [3]; 5.64% in test [4]; 1.02% in the test on Trypanosoma cruzi; -3.51% in test [5]. Also, the Percent Effect is -4.31% in test [6]; 5.72% in the test listed under Homo sapiens; 5.94% in test [7]; 3.66% in test [8]; 9.61% in test [9].

Consider `Cc1nc(NCc2ccc(C)o2)cc(C(=O)N2CCOCC2)n1`, for which the Percent Effect was -5.2% in [1]; 15.6% in test [2]; -13.8% in test [3]; 14.3% in test [4]; 9.14% with Trypanosoma cruzi; -55.2% in [5]. Further, the Percent Effect in [6] is 10.5%; in the test filed under Homo sapiens, 4.67%; in test [7] it was 4.3%; in test [8], 8.64%; in test [9] it was -6.33%.

In the case of `Cn1nc(C2CN(C(=O)c3cscn3)C2)c2nccnc21`, the Percent Effect was -0.655% in [1]; 17.6% in test [2]; -2.02% in test [3]; -2.09% in test [4]; 1.38% in the test with Trypanosoma cruzi; 2.55% in test [5]. Also, the Percent Effect in [6] was 17.2%; in the test listed under Homo sapiens, 8.4%; in test [7], 6.45%; in test [8], 11.7%; in test [9], -18.2%.
